Screening results as filed in PubChem BioAssay.
Vif-APOBEC3G blk = Vif-A3G binding inhibition | Q9HC16 | HeLa A3G-eYFP + Vif (tagged APOBEC3G with the HIV-1 protein that degrades it), YFP fluorescence, overnight | Potency, µM (highest dose often 46.1 µM), for the others: at the highest dose activity, negative = active, most hits filed as inhibitors | actives 0.076% (n = 410,000) | AID 602310; note: % is set by controls: 0 for no effect and ±100 for the full control effect; nearly all actives have a fitted effect of over 60% in size
Target sequence (Q9HC16 whole entry, looked up): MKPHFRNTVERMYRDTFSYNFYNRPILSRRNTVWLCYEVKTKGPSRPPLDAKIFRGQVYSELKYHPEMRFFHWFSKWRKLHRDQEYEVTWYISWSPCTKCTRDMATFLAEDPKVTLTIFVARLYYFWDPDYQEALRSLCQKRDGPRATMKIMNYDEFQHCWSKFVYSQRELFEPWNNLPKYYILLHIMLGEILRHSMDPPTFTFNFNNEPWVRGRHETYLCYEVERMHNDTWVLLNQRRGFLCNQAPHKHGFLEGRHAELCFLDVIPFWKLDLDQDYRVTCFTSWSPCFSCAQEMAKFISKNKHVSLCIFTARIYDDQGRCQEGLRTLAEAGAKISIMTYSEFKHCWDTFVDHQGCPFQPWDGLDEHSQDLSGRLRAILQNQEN
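Read-out is eYFP fluorescence (Ex 488/Em 500-530) from Vif-expressing HeLa A3G-eYFP cells; more signal means A3G escaped Vif-mediated degradation. Cells plated overnight, compound pinned in, incubated overnight at 37 deg C.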
Abeta yeast res = compounds reversing amyloid beta toxicity in yeast; actives 0.063% (n = 410,000); AID 1347071; Potency, µM (doses to about 46.1 µM), actives largely listed as activators; yeast expressing A-beta42, growth rescue, OD600, 48 h; response scale: 0% DMSO, 100% iron-clioquinol control; note: nearly all actives have a fitted effect of over 55% in size
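Yeast growth medium received pinned compounds, then yeast cells expressing toxic A-beta were added; plates incubated at 30 C for 48 hr. Growth read as absorbance at 600 nm, normalized to DMSO and equimolar FeCl3 plus clioquinol controls.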
FUS yeast rescue = suppressors of FUS proteinopathy in yeast; S. cerevisiae FUS-expressing, growth rescue, OD600, 24 h; Potency, µM (doses to about 76.6 µM), most hits filed as activators; AID 1347120; actives 0.24% (n = 390,000);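 note: plate controls were DMSO vehicle for no effect and reference control for full effect; nearly all actives have a fitted effect of over 55% in size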
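FUS-expressing yeast, raffinose-pregrown, induced in 2% galactose minimal medium at OD 0.005; compounds in a dilution series, 24hr at 30C. Growth restoration read as absorbance at 600 nm. CP55940 positive control, DMSO negative.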
PINK1 modulator = PINK1 expression modulation; PINK1 immunofluorescence, high-content cytometry, 24 h; actives 0.2% (n = 410,000); Potency, µM (titrated, usually from 76.6 µM), for the others: top-dose activation (PINK1 increase), actives largely listed as activators; active = well fitted activation curve with a large enough effect; inconclusive = small, poorly fitted or top-dose-only effect; cell line not stated here; note: % of control where 0% means no effect; nearly all actives have a fitted effect of over 65% in size
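PINK1 protein, normally rapidly degraded, was detected by immunofluorescence after 24 hour compound treatment of a stable cell line. Titration data (5 concentrations) came from laser-scanning cytometry, with CCCP-treated wells as controls.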
Glioma ERSR ind = inducers of ER stress response in human glioma cells; U87-MG GRP78 promoter luciferase reporter, 16 h; Potency, µM, inactives show at the top dose activation, hits mostly activators; actives 0.02% (n = 420,000); note: series mostly up to about 76 µM; % of control where 0% means no effect; nearly all actives have a fitted effect of over 35% in size
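Stably transfected U87-MG glioma cells carrying a GRP78-based luciferase sensor; 16 h compound incubation. Luminescence end-point read 10 min after Bright-Glo addition at room temperature.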
Vif-A3F inh = Vif-A3F binding inhibition; HeLa A3F-eYFP + Vif (tagged APOBEC3F with the HIV-1 protein that degrades it), YFP fluorescence increase; Potency, µM (top dose mostly 46.1 µM), without a hit: top-dose activity, negative = active; actives 0.2% (n = 390,000); note: % of control where 0% means no effect; nearly all actives have a fitted effect of over 65% in size
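HeLa cells stably expressing A3F-eYFP plus Vif, plated and incubated overnight at 37 deg C, then exposed to compounds overnight at 37 deg C. Blocked degradation read as raised yellow fluorescence (Ex 488/Em 500-530).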
Starred values were filed as active, the others as inactive; i = inactive; ? = inconclusive; · = not tested or not shown; [ ] = remark or other dose. Shown are actives, neighbours in structure and some others; about 0.69% of the full set was active somewhere. Unless noted, calls come from the whole dose curve; as a rule, active = well fitted curve in the direction sought with a large enough effect; inconclusive = small, poorly fitted or top-dose-only effect, or another doubt; inactive = no such curve, though single readings can be large; an effect the other way counts as inactive or inconclusive. Potency is the fitted concentration of half-maximal effect.

SMILES	Vif-APOBEC3G blk	Abeta yeast res	FUS yeast rescue	PINK1 modulator	Glioma ERSR ind	Vif-A3F inh
O=C(Nc1c2c(nn1-c1ccc(F)cc1)CSC2)c1ccc(S(=O)(=O)N2CCOCC2)cc1	-4%	i	?	?	-5%	-1%
C=CC[n+]1ccc(/C=C2\C=Cc3cc(C)ccc3N2CC)c2ccccc21	11%	i	i	3.2µM*	-3%	-2%
Cc1cc2cc(C(c3nnnn3Cc3ccco3)N3CCc4ccccc4C3)c(=O)[nH]c2cc1C (stereo not given)	0%	i	14µM*	1%	4%	2%
O=C(NCc1ccc(F)cc1)c1cccc2c1C(=O)c1ccc(N3CCC(Cc4ccccc4)CC3)cc1S2(=O)=O	?	i	?	-1%	-2%	25µM*
Cc1cc2nc(N3CCCN(Cc4cccn4-c4ncccn4)CC3)nc(C)c2cc1C	·	·	·	-1%	-3%	·
O=C(Cc1ccc(Br)cc1)Nc1ncc([N+](=O)[O-])s1	0%	i	i	25µM*	-4%	-12%
Cc1cc(=O)[nH]c(N/N=C/c2cc(C)n(-c3ccccc3)c2C)n1	-2%	i	32µM*	-2%	-5%	-11%
CSc1ccc(C2NC(=O)c3ccccc3N2)cc1 (stereo not given)	10µM*	i	i	9%	-1%	-2%
Cc1cccc(NC(=S)NC(=O)Cc2ccccc2)c1C	1%	7.9µM*	i	2%	4%	-12%
CCN(CC)C(=S)Nc1ccc(OC)cc1	2%	i	·	2%	-1%	-7%
Cc1cc(N2C(=O)C(O)=C(C(=O)c3cc4ccccc4o3)C2c2ccc(OC(C)C)cc2)no1 (stereo not given)	4%	i	i	28µM*	-5%	3%
Cc1ccc(/C=C(\C#N)C(=O)Nc2c(C)cccc2C)s1	-1%	i	i	2%[38.3 µM]	-3%	-17%
COc1ccc(NS(=O)(=O)c2ccc(SC)cc2)cc1	-7%	i	10µM*	?	2%	-2%
COc1ccc(S(=O)(=O)Nc2ccccc2-c2nc3ccccc3[nH]c2=O)cc1	?	i	i	8%	-6%	3.5µM*
Cc1csc(SCC(=O)NCC2Cc3cc(-c4cncnc4)ccc3O2)n1 (stereo not given)	·	·	·	-1%	-1%	·
O=C(NCCN1Cc2ccccc2OC(c2ccccc2F)C1)c1ccco1 (stereo not given)	·	·	·	-1%	3%	·
Cn1cc(/C=C/c2ccnc3ccccc23)c2ccccc21	10µM*	·	·	0%	0%	·
Oc1[nH]c2ccccc2c1N=Nc1ccc(F)cc1	?	i	i	1%	11%	?
CN(C)c1ccc(/C=C(/C#N)C(=O)NCc2ccccc2)o1	?	i	·	?	2%	10µM*
O=[N+]([O-])c1cc(O)c2ncccc2c1	11µM*	i	i	2%	-1%	-4%
NS(=O)(=O)c1ccc(NC(=O)c2ccc3c(c2)CCCC3)cc1	-6%	i	i	40µM*	3%	?
Cc1ccn2c(NCc3ccccc3)c(-c3cccc(SC4CCCCC4)c3)nc2c1	2%	i	?	25µM*	-1%	0%
COCc1c(C(=O)N2CC3CCC2C3)cnn1-c1nccc(-c2ccccc2OC)n1 (stereo not given)	·	·	·	1%	1%	·
COc1ccc2ccccc2c1CN1CCc2nnc(C(NS(C)(=O)=O)C(C)C)n2CC1 (stereo not given)	·	·	·	1%	-1%	·
